About 83,000 compounds went through this panel and 20% of them were active in at least one assay; those are over-represented in the sample as a whole.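 The endpoint reported here, percent growth, reads 100 for growth as untreated, 0 for no net growth and -100 for all cells dead.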 Active and inactive are the calls of the source. The calls were made as follows: active = growth percent below 10; inactive = the rest.
Test system: MDA-MB-231 breast
Test: NCI-60 one-dose screen, 48 h (100 = growth as untreated, 0 = no growth, -100 = all killed)
Conditions: 10 µM

SMILES | growth
CC(=C(c1ccc(OCCN2CCCCC2)cc1)c1ccc(OCCN2CCCCC2)cc1)c1ccccc1 | 4.97% (active)
CCCCCc1ccc(S(=O)(=O)N(C(C)=O)c2cc(-c3csc(N(C)C(C)=O)n3)ccc2N2CCN(C)CC2)cc1 | -5.42% (active)
COc1cc2c3c(n(CCCNC(C)C)c(=O)c2cc1OC)-c1nc2c(cc1C3=O)OCO2 | -90.5% (active)

Test system: RXF 393 renal
Test: as above
Conditions: 10 µM

SMILES | growth
O=C(c1ccc(Cl)cc1)C1[C@H](c2ccccc2Br)[C@@H](c2ccccc2)NC12C(=O)Nc1ccccc12 (some centres undefined) | -12.6% (active)
CC1(C)CC[C@]2(C(=O)Nc3ccccc3)CC[C@]3(C)C(=CC[C@@H]4[C@@]5(C)CC[C@H](N)C(C)(C)[C@@H]5CC[C@]43C)[C@H]2C1 | 59.8% (inactive)
CC(=C(c1ccc(OCCCN(C)C)cc1)c1ccc(OCCCN(C)C)cc1)c1ccccc1 | -96.7% (active)
COc1ccc(C(=O)Nc2sc3c(c2C#N)CCC(=O)C3)cc1C(F)(F)F | -41.9% (active)
COc1ccc2nc(Cl)c(-c3cc(-c4ccccc4)nc(=S)[nH]3)cc2c1 | 46.2% (inactive)
C#Cc1ccc(S(=O)(=O)Nc2cccc(-c3csc(NC(C)=O)n3)c2)cc1 | 88.4% (inactive)
COc1ccc(C(=O)NC(=S)N2CCN(c3ncnc4c3cnn4-c3ccccc3)CC2)cc1 | 49.9% (inactive)
C[C@H]1[C@H](C)CC[C@]2(COC(=O)CCC(=O)NCC#CCN3CCNCC3)CC[C@]3(C)C(=CC[C@@H]4[C@@]5(C)CCCNC(C)(C)[C@@H]5CC[C@]43C)[C@H]12 | 50.3% (inactive)
CC[C@@]1(O)C(=O)OCc2c1cc1n(c2=O)Cc2c-1nc1cc(F)c(C)c3c1c2[C@@H](N)CC3 | -77.2% (active)
Cc1cccc2cc(-c3cc(-c4ccccc4)nc(=S)[nH]3)c(Cl)nc12 | 78.9% (inactive)
CONC[C@]1(C)C=C2C(=O)[C@](C)(O)C3(CC3)C(C)=C2[C@H]1O | -85.9% (active)
CC1(C)CC[C@]2(C(=O)N3CCOCC3)CC[C@]3(C)C(=CC[C@@H]4[C@@]5(C)CC[C@H](NCO)C(C)(C)[C@@H]5CC[C@]43C)[C@H]2C1 | -95% (active)
NS(=O)(=O)c1ccc(N=Nc2c(O)n(CC(=O)Nc3ccccc3Br)c3ccccc23)cc1 | 27.6% (inactive)
CNC(=O)c1cccc(N2CCc3c2ccc(NC(=O)Nc2ccc(N4CCN(C)CC4)c(C(F)(F)F)c2)c3F)c1 | -85.3% (active)
O=C(NCCCCC(c1ccc(F)cc1)c1ccc(F)cc1)NCCCc1cccnc1 | 30.8% (inactive)
CCCS(=O)(=O)c1oc(-c2ccc(F)cc2)nc1S(=O)(=O)c1ccc(F)cc1 | -97.5% (active)
CC(=O)NCC1=C(C)C=C2C(=O)[C@](C)(O)C3(CC3)C(C)=C21 | -74.7% (active)
O=C1Nc2ccc(F)cc2/C1=C/c1cccc(OCc2ccccn2)c1 | 28.3% (inactive)
CC1=N/C(=C\c2ccc(N(C)C)cc2)C(=O)N1CCc1ccc(S(N)(=O)=O)cc1 | 88.9% (inactive)
O=C(Nc1ccc(I)cc1F)c1cc(-c2ccc(F)cc2F)ccc1O | -9.21% (active)
COc1cc(-c2nc3cc(Cl)c(Cl)cc3[nH]2)ccc1OCc1nnc(-c2ccc(Br)cc2)o1 | -77.7% (active)
Cc1ccc(NC(=O)c2ccc(-n3c(=O)[nH]c4ccccc4c3=O)cc2)cc1 | 54.3% (inactive)
CC(=C(c1ccc(OCCN2CCCCC2)cc1)c1ccc(OCCN2CCCCC2)cc1)c1ccccc1 | -66.2% (active)
CCCCCc1ccc(S(=O)(=O)N(C(C)=O)c2cc(-c3csc(N(C)C(C)=O)n3)ccc2N2CCN(C)CC2)cc1 | -69.7% (active)

Test system: SF-268 CNS
Test: as above
Conditions: 10 µM

SMILES | growth
O=C(NO)c1ccc(Cn2ccc3c(Nc4ccccc4)ncnc32)cc1 | 30.8% (inactive)
N#Cc1ccc(-c2nn(-c3ccc(C(=O)O)cc3)cc2CNc2cccc(Br)c2)cc1 | 51.7% (inactive)
O=C(c1ccc(Cl)cc1)C1[C@H](c2ccccc2Br)[C@@H](c2ccccc2)NC12C(=O)Nc1ccccc12 (some centres undefined) | 27.9% (inactive)
CC1(C)CC[C@]2(C(=O)Nc3ccccc3)CC[C@]3(C)C(=CC[C@@H]4[C@@]5(C)CC[C@H](N)C(C)(C)[C@@H]5CC[C@]43C)[C@H]2C1 | 119% (inactive)
CC(=C(c1ccc(OCCCN(C)C)cc1)c1ccc(OCCCN(C)C)cc1)c1ccccc1 | -80.4% (active)
Cc1ccc(/C=C/C(=O)c2ccc(S(=O)(=O)NCCNc3nc(Nc4ccc(F)cc4)nc(N(C)C)n3)cc2)cc1 | 34.6% (inactive)
COc1ccc(C(=O)Nc2sc3c(c2C#N)CCC(=O)C3)cc1C(F)(F)F | 26.8% (inactive)
COc1ccc2nc(Cl)c(-c3cc(-c4ccccc4)nc(=S)[nH]3)cc2c1 | 67.9% (inactive)
Cc1ccc(-c2cc(C(=O)N=Nc3c(O)[nH]c4ccccc34)c3ccccc3n2)cc1 | 36.4% (inactive)
C#Cc1ccc(S(=O)(=O)Nc2cccc(-c3csc(NC(C)=O)n3)c2)cc1 | 87.3% (inactive)
CC(C)C1=C[C@@]23CC[C@@H]4[C@](C)(CCC[C@]4(C)C(=O)NCc4ccccc4)[C@H]2C[C@@H]1[C@H]1C(=O)CCC(=O)[C@H]13 | 80.4% (inactive)
COc1ccc(C(=O)NC(=S)N2CCN(c3ncnc4c3cnn4-c3ccccc3)CC2)cc1 | 63.8% (inactive)
C[C@H]1[C@H](C)CC[C@]2(COC(=O)CCC(=O)NCC#CCN3CCNCC3)CC[C@]3(C)C(=CC[C@@H]4[C@@]5(C)CCCNC(C)(C)[C@@H]5CC[C@]43C)[C@H]12 | 77.1% (inactive)
CC[C@@]1(O)C(=O)OCc2c1cc1n(c2=O)Cc2c-1nc1cc(F)c(C)c3c1c2[C@@H](N)CC3 | 6.53% (active)
Cc1cccc2cc(-c3cc(-c4ccccc4)nc(=S)[nH]3)c(Cl)nc12 | 112% (inactive)
Cc1ccc(CNC(=O)Cc2ccc3c(c2)CN(C2CCC(=O)NC2=O)C3=O)cc1 (centres undefined) | 9.5% (active)
CONC[C@]1(C)C=C2C(=O)[C@](C)(O)C3(CC3)C(C)=C2[C@H]1O | -4.06% (active)
CC1(C)CC[C@]2(C(=O)N3CCOCC3)CC[C@]3(C)C(=CC[C@@H]4[C@@]5(C)CC[C@H](NCO)C(C)(C)[C@@H]5CC[C@]43C)[C@H]2C1 | -76.5% (active)
NS(=O)(=O)c1ccc(N=Nc2c(O)n(CC(=O)Nc3ccccc3Br)c3ccccc23)cc1 | 86.6% (inactive)

SMILES | growth
CNC(=O)c1cccc(N2CCc3c2ccc(NC(=O)Nc2ccc(N4CCN(C)CC4)c(C(F)(F)F)c2)c3F)c1 | -62.7% (active)
O=C(NCCCCC(c1ccc(F)cc1)c1ccc(F)cc1)NCCCc1cccnc1 | 52.4% (inactive)
CC(=O)Nc1ccc(-c2cn(-c3cccc(C(=O)Nc4ccc(Cl)c(C(F)(F)F)c4)c3)nn2)cn1 | 6.74% (active)
CCCS(=O)(=O)c1oc(-c2ccc(F)cc2)nc1S(=O)(=O)c1ccc(F)cc1 | 52.2% (inactive)
O=C(Cn1nc(-c2ccccc2)ccc1=O)NN1C(=O)c2ccccc2C1=O | 97.9% (inactive)
CC(=O)NCC1=C(C)C=C2C(=O)[C@](C)(O)C3(CC3)C(C)=C21 | 18.3% (inactive)
CCN1CCN(Cc2ccc(C(=O)Nc3cccc(-c4cn(-c5ccc6oc(=O)ccc6c5)nn4)c3)cc2C(F)(F)F)CC1 | -32.5% (active)
CCOP(=O)(OCC)O[C@H]1CCC(=O)[C@@H]2[C@H]1[C@H]1C[C@@H]3[C@@]4(C)CCCC(C)(C(=O)OC)[C@@H]4CC[C@@]23C=C1C(C)C (some centres undefined) | 76.4% (inactive)
O=C1Nc2ccc(F)cc2/C1=C/c1cccc(OCc2ccccn2)c1 | 23.4% (inactive)
CC1=N/C(=C\c2ccc(N(C)C)cc2)C(=O)N1CCc1ccc(S(N)(=O)=O)cc1 | 102% (inactive)
O=C(Nc1ccc(I)cc1F)c1cc(-c2ccc(F)cc2F)ccc1O | 8.16% (active)
C/C(=N\NC(N)=S)c1ccc(Nc2nc(SC(C)C)nc(-c3ccccc3)c2C#N)cc1 | 54.8% (inactive)
COc1ccc2c(c1)N=C(C(=O)O)/C2=C/c1sc(Nc2ccc(O)cc2)nc1O | 78.1% (inactive)
COc1cc(-c2nc3cc(Cl)c(Cl)cc3[nH]2)ccc1OCc1nnc(-c2ccc(Br)cc2)o1 | 38.6% (inactive)
Cc1ccc(NC(=O)c2ccc(-n3c(=O)[nH]c4ccccc4c3=O)cc2)cc1 | 84.4% (inactive)
CC(=C(c1ccc(OCCN2CCCCC2)cc1)c1ccc(OCCN2CCCCC2)cc1)c1ccccc1 | 34.5% (inactive)
CCCCCc1ccc(S(=O)(=O)N(C(C)=O)c2cc(-c3csc(N(C)C(C)=O)n3)ccc2N2CCN(C)CC2)cc1 | 65.9% (inactive)
COc1cc2c3c(n(CCCNC(C)C)c(=O)c2cc1OC)-c1nc2c(cc1C3=O)OCO2 | -72.5% (active)
